Among all 39,000 compounds or so, about 1,500 (3.8%) were called active. This excerpt belongs to a sample that is enriched for actives.
System: HSkMC (human skeletal muscle cells)
Assay: cytotoxicity call (relative viability < 0.9)
Details: 10 µM

Compound	cytotoxicity call
C[C@@H]1CN([C@@H](C)CO)C(=O)c2c(c3ccccc3n2C)-c2ccccc2CO[C@H]1CN(C)C(=O)Nc1cccc(Cl)c1Cl	inactive
C[C@H](CO)N1C[C@H](C)[C@H](CN(C)Cc2ccc(C(=O)O)cc2)Oc2ccc(NC(=O)Nc3ccc(C(F)(F)F)cc3)cc2C1=O	inactive
COc1ccc(CN(C)C[C@@H]2OCCCC[C@@H](C)Oc3ccc(NC(=O)c4ccncc4)cc3C(=O)N([C@@H](C)CO)C[C@@H]2C)cc1	inactive
C[C@H](CO)N1C[C@H](C)[C@@H](CN(C)CC2CCCCC2)OCCCC[C@H](C)Oc2ccc(NC(=O)Nc3cccc4ccccc34)cc2C1=O	inactive
C[C@@H]1CCCCO[C@@H](CN(C)C(=O)Nc2ccccc2)[C@H](C)CN([C@H](C)CO)C(=O)c2cc(NC(=O)CCC(F)(F)F)ccc2O1	inactive
CC1NC(=O)C2CCCN2C(=O)C(CC(N)=O)NC(=O)C2CSSCC(N)C(=O)NC3CSSCC(NC1=O)C(=O)NC(C(C)O)C(=O)NCC(=O)NC(C(=O)NC(Cc1ccc(O)cc1)C(=O)O)CSSCC(NC(=O)C(Cc1ccc(O)cc1)NC(=O)C(CCC(=O)O)NC3=O)C(=O)N2 (stereo not drawn)	inactive
C[C@@H]1CN([C@H](C)CO)C(=O)c2cccc(NC(=O)CCCCCC(=O)Nc3ccccc3N)c2O[C@H]1CN(C)Cc1ccccc1	inactive
C[C@@H]1CCCCO[C@@H](CN(C)Cc2ccc(C(F)(F)F)cc2)[C@H](C)CN([C@@H](C)CO)C(=O)c2cc(NC(=O)Nc3ccccc3)ccc2O1	inactive
C=CCOC(=O)[C@@H]1[C@@H]2C=C[C@]3(O2)[C@H](C(=O)N(CC=C)Cc2ccccc2)N(c2cccc(Cl)c2CO)C(=O)[C@@H]13	inactive
CC1(C)OC2CC3C4CCC5=CC(=O)C=CC5(C)C4C(O)CC3(C)C2(C(=O)CO)O1 (stereo not drawn)	inactive
COc1ccc(CN(C)C[C@H]2Oc3ccc(NS(C)(=O)=O)cc3C(=O)N([C@@H](C)CO)C[C@@H]2C)cc1	inactive
C[C@@H]1CN([C@H](C)CO)C(=O)c2cc(N(C)C)ccc2O[C@@H](C)CCCCO[C@@H]1CN(C)S(=O)(=O)c1cn(C)cn1	inactive
C[C@]12C=CC(=O)N[C@@H]1CC[C@@H]1[C@@H]2CC[C@]2(C)[C@@H](C(=O)Nc3cc(C(F)(F)F)ccc3C(F)(F)F)CC[C@@H]12	inactive
C[C@H](CO)N1C[C@H](C)[C@@H](CN(C)Cc2ccc(C(F)(F)F)cc2)OCCCC[C@H](C)Oc2ccc(NC(=O)Cc3ccccc3)cc2C1=O	active
C[C@@H]1CCCCO[C@@H](CN(C)Cc2ccc(C(F)(F)F)cc2)[C@H](C)CN([C@H](C)CO)C(=O)c2cc(NS(=O)(=O)c3ccc(F)cc3)ccc2O1	inactive
C[C@H]1[C@H](C)CC[C@]2(C(=O)O[C@@H]3O[C@H](CO[C@@H]4O[C@H](CO)[C@@H](O[C@@H]5O[C@@H](C)[C@H](O)[C@@H](O)[C@H]5O)[C@H](O)[C@H]4O)[C@@H](O)[C@H](O)[C@H]3O)CC[C@]3(C)C(=CC[C@@H]4[C@@]5(C)C[C@@H](O)[C@H](O)[C@@](C)(CO)[C@@H]5[C@H](O)C[C@]43C)[C@H]12	inactive
C[C@@H]1CCCCO[C@H](CN(C)Cc2ccc3c(c2)OCO3)[C@H](C)CN([C@@H](C)CO)C(=O)c2cc(NC(=O)Nc3cccc4ccccc34)ccc2O1	active
COc1ccc(S(=O)(=O)Nc2ccc3c(c2)C(=O)N([C@H](C)CO)C[C@H](C)[C@H](CN(C)Cc2ccc(Cl)c(Cl)c2)OCCCC[C@H](C)O3)cc1	active
COc1cccc(C#Cc2ccc3c(c2)O[C@H](CN(C)S(=O)(=O)c2ccccc2F)[C@@H](C)CN([C@@H](C)CO)S3(=O)=O)c1	inactive
C[C@H]1CN([C@@H](C)CO)S(=O)(=O)c2ccc(C#Cc3ccncc3)cc2O[C@H]1CN(C)S(=O)(=O)c1ccc(F)cc1	inactive
Cc1noc(C)c1S(=O)(=O)N(C)C[C@@H]1OCCCC[C@H](C)Oc2ccc(NS(C)(=O)=O)cc2C(=O)N([C@H](C)CO)C[C@@H]1C	inactive
C[C@@H]1CN([C@H](C)CO)C(=O)c2cc(NC(=O)Nc3ccc(C(F)(F)F)cc3)ccc2O[C@@H](C)CCCCO[C@H]1CN(C)C(=O)Nc1ccc(F)cc1	inactive

Compound	cytotoxicity call
C[C@H]1CCCCO[C@@H](CN(C)Cc2ccc(C(F)(F)F)cc2)[C@@H](C)CN([C@@H](C)CO)C(=O)c2cc(NC(=O)Nc3ccccc3)ccc2O1	active
COc1cc(OC)c(S(=O)(=O)N(C)Cc2ccccc2)cc1S(=O)(=O)N(C)Cc1ccccc1	inactive
CC(C)NC(=O)Nc1ccc2c(c1)CC(=O)N([C@@H](C)CO)C[C@@H](C)[C@@H](CN(C)C(=O)NC1CCCCC1)O2	inactive
CCCc1nc2c(C)cc(-c3nc4ccccc4n3C)cc2n1Cc1ccc(-c2ccccc2C(=O)O)cc1	inactive
C[C@@H]1CN([C@@H](C)CO)S(=O)(=O)c2ccc(-c3cncnc3)cc2O[C@H]1CN(C)C(=O)Cc1ccncc1	inactive
CC(C)NC(=O)N1Cc2cc(C(=O)NC3CCCCC3)nc(-c3cccc(-c4cccnc4)c3)c2[C@H]1CCO	active
C[C@H]1CN([C@@H](C)CO)C(=O)c2cc(NS(=O)(=O)c3ccc(Cl)cc3)ccc2O[C@@H]1CN(C)Cc1ccc(Cl)c(Cl)c1	active
CC(C)=CCC[C@](C)(O[C@@H]1O[C@H](CO[C@@H]2OC[C@@H](O)[C@H](O)[C@H]2O)[C@@H](O)[C@H](O)[C@H]1O)[C@H]1CC[C@]2(C)[C@@H]1[C@H](O)C[C@@H]1[C@@]3(C)CC[C@H](O[C@@H]4O[C@H](CO)[C@@H](O)[C@H](O)[C@H]4O)C(C)(C)[C@@H]3CC[C@]12C	inactive
C[C@@H]1CCCCO[C@H](CN(C)Cc2ccc(Cl)c(Cl)c2)[C@@H](C)CN([C@H](C)CO)C(=O)c2cc(NC(=O)c3ccncc3)ccc2O1	inactive
C[C@@H]1O[C@@H](O[C@H]2[C@H](O[C@H]3[C@H](O)[C@@H](O[C@@H]4O[C@H](CO)[C@@H](O)[C@H](O)[C@H]4O)[C@H](O[C@H]4CC[C@]5(C)[C@H]6CC[C@]78OC[C@@]9(CCC(C)(C)C[C@@H]97)[C@H](O)C[C@@]8(C)[C@]6(C)CC[C@H]5C4(C)C)O[C@@H]3C(=O)O)O[C@H](CO)[C@H](O)[C@@H]2O)[C@H](O)[C@H](O)[C@H]1O	active
Cn1nnc2c1CCN(C(=O)CS(C)(=O)=O)[C@@H]2COCC1CC1	inactive
C[C@@H](NC(=O)C[C@H]1C=C[C@H](NC(=O)CN2CCOCC2)[C@@H](CO)O1)c1ccccc1	inactive
COc1ccc(S(=O)(=O)N(C)C[C@@H]2Oc3ccc(NS(C)(=O)=O)cc3CC(=O)N([C@@H](C)CO)C[C@H]2C)cc1	inactive
CC(C)NC(=O)N(C)C[C@@H]1Oc2ccc(NC(=O)Cc3ccccc3)cc2C(=O)N([C@@H](C)CO)C[C@H]1C	inactive
C[C@H]1CN([C@@H](C)CO)C(=O)c2cc(NC(=O)Nc3ccc4c(c3)OCO4)ccc2O[C@H]1CN(C)Cc1ccc(Cl)c(Cl)c1	inactive
CCCCCCOC(=O)/N=C(/N)c1ccc(NCc2nc3cc(C(=O)N(CCC(=O)OCC)c4ccccn4)ccc3n2C)cc1	active
C[C@H]1CN([C@@H](C)CO)C(=O)c2cc(NC(=O)Nc3ccc(F)cc3)ccc2O[C@H]1CN(C)C(=O)Nc1ccc(C(F)(F)F)cc1	inactive
C[C@H](CO)N1C[C@H](C)[C@H](CN(C)C(=O)Nc2ccc(F)cc2)Oc2c(NC(=O)Nc3cccc4ccccc34)cccc2C1=O	inactive
COc1ccc(NC(=O)Nc2cccc3c2O[C@@H](CN(C)Cc2ccc(Cl)c(Cl)c2)[C@@H](C)CN([C@H](C)CO)C3=O)cc1	inactive
COc1ccc2c3c([nH]c2c1)[C@H](CO)N(C[C@]13CCN(CC1)CC1CCCC1)C(=O)CN1CCOCC1	inactive
C[C@@H]1CCCCO[C@H](CN(C)Cc2ccc3c(c2)OCO3)[C@@H](C)CN([C@H](C)CO)C(=O)c2cc(NC(=O)Nc3cccc4ccccc34)ccc2O1	inactive

From the antibiotic and cytotoxicity screens of Wong et al. (2023)
